Assay outcomes as filed in PubChem.
Only some compounds are listed: those with a hit (about 1.8% of all), similar ones and a draw of the others.
Ba/F3 V617F tox = reduced viability of JAK2V617F-dependent Ba/F3 cells, primary screen, JAK2V617F inhibitor project, cell-based, Ba/F3 EpoR-JAK2V617F, luminescence. inhibition, % at 5.6 µM. ATP luminescence. 220,000 tested, 1.1% active;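 active = inhibition above the campaign mean plus 3 SD over all tested compounds, cut at about 24% in these data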;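 also: cytokine-independent growth of Ba/F3 cells driven by EpoR plus mutant JAK2; 0% = DMSO-treated cells and 100% = JAK inhibitor I control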
APP 5UTR inh = inhibitors of APP translation via 5'UTR reporter, primary screen, APP 5'UTR luciferase, SH-SY5Y cells; SH-SY5Y APP 5'UTR-luciferase reporter, luminescence; inhibition, % at 2 µM; 190,000 tested, 0.82% active;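 active = inhibition above a set limit, derived from the sample mean plus 3 SD, cut at about 45% in these data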
KLF5 inh = KLF5 expression inhibitors, primary screen, DLD-1 cells, luminescence. DLD-1 KLF5 promoter-luciferase reporter. inhibition, % at 5 µM. 290,000 tested, 0.23% active. AID 1700, 2009;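 active = inhibition above a per-plate limit of that plate's mean compound inhibition plus 3 SD, cut at about 60% in these data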;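 also: 0% = DMSO wells and 100% = LY294002 at 200 µM; higher means less KLF5 promoter-driven luciferase light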
BaF3 parental = parental Ba/F3 cell viability inhibition, counter-screen for JAK2V617F inhibitor project, murine pro-B, CellTiter-Glo luminescence; CellTiter-Glo ATP luminescence; inhibition, % at 5.6 µM; 220,000 tested, 1.1% active; AID 1486, 2009;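 active = inhibition above a per-campaign cutoff, the mean inhibition of all tested compounds plus 3 SD, cut at about 27% in these data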;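 also: 0% = DMSO wells and 100% = JAK Inhibitor I control wells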
IEC-6 tox = cytotoxicity in IEC-6 intestinal epithelial cells, primary screen, cytotoxicity control for KLF5 inhibitor project, cell-based, luminescence; inhibition, % at 5 µM; 290,000 tested, 0.78% active; IEC-6 cytotoxicity, luminescence viability; in the data active = inhibition above about 22%;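 also: 0% = plate median of test compound wells and 100% = cytotoxic reference compound wells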
* = called active by the depositor.

What do the screens show for `Fc1ccc(Nc2nc(N3CCOCC3)nc(N3CCOCC3)n2)cc1`?
KLF5 inh: -4.1; IEC-6 tox: 2.0

Results for COc1ccc(-c2cc(=O)c3c(OC)c(OC)c(OC)c(OC)c3o2)cc1OC ?
Ba/F3 V617F tox: 3.6; APP 5UTR inh: 7.5; KLF5 inh: -18.6; BaF3 parental: -3.5; IEC-6 tox: 1.0

What do the screens show for `Cc1cc(C)c2c(CN3CCCCC3)cc(=O)oc2c1`?
KLF5 inh: -21.2; IEC-6 tox: 2.5

What do the screens show for `COc1ccc(C2NCCc3cc(OC)c(OC)cc32)cc1OC` (stereo unspecified)?
Ba/F3 V617F tox: -0.3; APP 5UTR inh: 58.7*; KLF5 inh: -5.7; BaF3 parental: 1.6; IEC-6 tox: -1.1

What do the screens show for `CCN1/C(=C/C=C/c2oc3ccc4ccccc4c3[n+]2CC)Oc2ccc3ccccc3c21`?
Ba/F3 V617F tox: 100.9*; APP 5UTR inh: 54.0*; KLF5 inh: -16.5; BaF3 parental: 68.3*; IEC-6 tox: 0.7

What do the screens show for `Cc1csc(NC(=O)CCc2c(C)nc3cc(-c4ccc(Cl)cc4)nn3c2C)n1`?
Ba/F3 V617F tox: 5.5; APP 5UTR inh: 53.7*; KLF5 inh: -1.4; BaF3 parental: 6.7; IEC-6 tox: 10.0

Results for O=C(Nc1nc2c(s1)CCCC2)C1CCCN1C(=O)c1cccs1 (stereo unspecified) ?
Ba/F3 V617F tox: 2.7; APP 5UTR inh: 6.0; KLF5 inh: -15.0; BaF3 parental: 3.3; IEC-6 tox: -2.7

Results for CCc1ccc(CNC(=O)CCCC(=O)n2nc(C)c3ccccc32)cc1 ?
KLF5 inh: -20.6; IEC-6 tox: -6.9

Results for O=c1c2ccccc2nc(/C=C/c2ccc([N+](=O)[O-])cc2)n1CCCO ?
Ba/F3 V617F tox: -1.0; APP 5UTR inh: 5.7; KLF5 inh: -13.5; BaF3 parental: 2.6; IEC-6 tox: 0.0

What do the screens show for `COc1ccccc1NS(=O)(=O)c1ccc2ccccc2c1`?
KLF5 inh: -9.1; IEC-6 tox: -7.2

What do the screens show for `O=C(OC(C(=O)NCc1ccc2c(c1)OCO2)c1ccncc1)c1ccc(Cl)nc1` (stereo unspecified)?
Ba/F3 V617F tox: 3.6; APP 5UTR inh: 17.4; KLF5 inh: 3.7; BaF3 parental: 80.6*; IEC-6 tox: 5.8

Results for COCCNC(=O)C(=O)N/N=C(\C)CC(=O)Nc1cccnc1 ?
Ba/F3 V617F tox: 0.7; APP 5UTR inh: -25.8; KLF5 inh: -24.1; BaF3 parental: 7.0; IEC-6 tox: -1.0

What do the screens show for `CC[C@@H](C(=O)[C@@H](C)[C@@H](O)[C@H](C)CCc1ccc(C)c(O)c1C(=O)O)[C@H]1O[C@](CC)([C@H]2CC[C@](O)(CC)[C@H](C)O2)C[C@@H]1C`?
KLF5 inh: 31.5; IEC-6 tox: 91.0*

What do the screens show for `COc1ccc(C(=O)N2CCc3cc4c(cc3C2C)OCCCO4)cc1` (stereo unspecified)?
KLF5 inh: 10.8; IEC-6 tox: 13.1

How did Cn1c(C(=O)N2CCCC(C(=O)O)C2)cc2sccc21 (stereo unspecified) do in these assays?
Ba/F3 V617F tox: -2.9; APP 5UTR inh: -10.7; KLF5 inh: -2.6; BaF3 parental: 94.6*; IEC-6 tox: 2.4

What do the screens show for `CCCCCCn1c(NCC)nc2c1c(=O)n(C)c(=O)n2C`?
Ba/F3 V617F tox: 54.0*; APP 5UTR inh: 1.9; KLF5 inh: -15.3; BaF3 parental: 59.4*; IEC-6 tox: 16.3

How did CC(=O)C1=C(C)NC(SCC(N)=O)=C(C#N)C1CC(C)C (stereo unspecified) do in these assays?
Ba/F3 V617F tox: -1.9; APP 5UTR inh: -33.3; KLF5 inh: -8.7; BaF3 parental: 0.2; IEC-6 tox: 2.6

How did O=C(C1CC1)N1CCC(c2nc(-c3ccc(S(=O)(=O)NCC4CCCO4)cc3)no2)CC1 (stereo unspecified) do in these assays?
Ba/F3 V617F tox: 5.3; APP 5UTR inh: -10.1; KLF5 inh: -23.7; BaF3 parental: 34.6*; IEC-6 tox: 6.7

How did CN(C)c1ccc2nc3ccc(=[N+](C)C)cc-3sc2c1 do in these assays?
Ba/F3 V617F tox: 97.1*; APP 5UTR inh: 61.6*; KLF5 inh: 30.6; BaF3 parental: 101.4*; IEC-6 tox: 5.9

Results for CC(=O)N1CCC(=NNC(=O)c2cccs2)CC1 ?
Ba/F3 V617F tox: 14.8; APP 5UTR inh: -116.7; KLF5 inh: -133.9; BaF3 parental: 53.0*; IEC-6 tox: 8.9

How did CCOC(=O)CSc1nc2ccccc2c(=O)n1CCN1CCOCC1 do in these assays?
Ba/F3 V617F tox: -0.1; APP 5UTR inh: -6.9; KLF5 inh: -27.6; BaF3 parental: 6.0; IEC-6 tox: -3.5

How did c1cn(CCCNC2=NCCCCC2)cn1 do in these assays?
Ba/F3 V617F tox: 1.6; APP 5UTR inh: -7.5; KLF5 inh: -2.5; BaF3 parental: 90.7*; IEC-6 tox: 1.7

How did Cc1ccc(CN=C(N)Nc2nc(C)cc(C)n2)cc1 do in these assays?
Ba/F3 V617F tox: 80.6*; APP 5UTR inh: 70.8*; KLF5 inh: -22.6; BaF3 parental: 77.3*; IEC-6 tox: 48.0*

What do the screens show for `c1ccn2cc(-c3ccc4c(c3)OCCO4)nc2c1`?
Ba/F3 V617F tox: 12.6; APP 5UTR inh: -116.9; KLF5 inh: -23.3; BaF3 parental: 14.0; IEC-6 tox: 11.3

Results for CCC(=O)Nc1ccc(C(=O)Cn2ncc(Cl)c(Cl)c2=O)cc1 ?
Ba/F3 V617F tox: 77.5*; KLF5 inh: 28.2; BaF3 parental: 44.6*; IEC-6 tox: 18.4

How did CN1/C(=C\P(=O)(N(C)C)N(C)C)C(C)(C)c2ccccc21 do in these assays?
Ba/F3 V617F tox: 61.1*; APP 5UTR inh: -3.6; KLF5 inh: -31.9; BaF3 parental: 62.4*; IEC-6 tox: -5.4

How did N#CC(C#N)=C1C=CC=CN1/C(=C\c1ccccc1)C(=O)c1cccs1 do in these assays?
Ba/F3 V617F tox: -4.5; APP 5UTR inh: -6.2; KLF5 inh: -16.0; BaF3 parental: -2.1; IEC-6 tox: 2.7

What do the screens show for `Cc1sc2ncnc(N3CCN(CCOc4ccc(Cl)cc4)CC3)c2c1C`?
Ba/F3 V617F tox: 11.2; APP 5UTR inh: 3.1; KLF5 inh: -5.5; BaF3 parental: 31.3*; IEC-6 tox: 5.7

Results for COc1ccc(C(=O)Nc2cc(OC)cc(OC)c2)cc1 ?
Ba/F3 V617F tox: 4.0; APP 5UTR inh: -125.0; KLF5 inh: -84.2; BaF3 parental: 68.8*; IEC-6 tox: 8.9

Results for CCCCCCCCCCOC(=O)Cn1c(COc2ccccc2OC)[n+](C)c2ccccc21 ?
KLF5 inh: 24.7; IEC-6 tox: 11.7
